HSF1 inh: HSF1 inhibition | NIH3T3-HGL HSE-luciferase, MG132-induced, luminescence 8 h; hits give low values | activity change, negative = inhibition, % at 7.5 µM (by protocol) | 300,000 compounds, 0.77% hits;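 active means more than half of replicate wells show activity change below -50%, luminescence cut by over half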;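 further: luciferase reports HSF-1 transcriptional activity via heat shock element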
HSP90 inh: inhibitors of HSP90 luciferase refolding in rabbit reticulocyte lysate | luciferase refolding luminescence, 3 h | inhibition, % at 5.6 µM | 290,000 compounds, 0.91% hits | AID 1789;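 active means inhibition above the screen-wide mean plus 3 SD, computed separately per campaign, cut at about 16% in these data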;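 further: inhibitors lower the luminescence because luciferase stays unfolded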
ARNT-TACC3 inh: ARNT/TACC3 interaction disruption; inhibition, % at 9.99 µM; AlphaScreen His-ARNT PAS-B/GST-TACC3 binding, luminescence; TACC3 fragment carries E629A point mutation; 390,000 compounds, 0.66% hits; Q9Y6A5;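 active means mean inhibition of replicates at least 50% and at least half of replicates each reaching 50%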
HIF activator: HIF pathway transcriptional activation | U2OS HRE-luciferase reporter, luminescence; normalized: DMSO 0%, desferrioxamine 100% | activation, % at 7.5 µM (by protocol) | AID 1910 | 300,000 compounds, 0.32% hits;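 active means mean activation of at least 10% of the iron chelator positive control signal, with at least half of replicates also reaching 10%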
HSF-1 act: increases HSF-1 driven luciferase reporter signal; activation, % at 9 µM; 300,000 compounds, 1.7% hits; NIH3T3-HGL HSF-1 luciferase reporter, MG132, 8 h; 100% = twice DMSO control signal;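 active means mean replicate activation of at least 50% with a set share of replicates each reaching 50%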
A number is an active result; – = inactive; · = no result shown. Most compounds without a hit are left out; they make up all but 3.1% or so of the library.

SMILES	HSF1 inh	HSP90 inh	ARNT-TACC3 inh	HIF activator	HSF-1 act
COCCCNc1nc2nonc2nc1N1CCN(Cc2cccc(C)c2)CC1	–	–	–	–	63
CCCN(c1ccc(OCC)cc1)c1ncnc2nc[nH]c12	–	–	·	–	–
N=c1c(S(=O)(=O)c2ccc(Cl)cc2)cc2c(=O)n3ccccc3nc2n1Cc1ccco1	–	–	·	–	137
COCC(=O)N(C)C[C@H]1Oc2ncc(C#Cc3ccccc3)cc2C(=O)N([C@H](C)CO)C[C@H]1C	·	·	–	·	·
CCN(CC)S(=O)(=O)c1ccc(/C=C/C(=O)Nc2cccc(F)c2)cc1	–	–	–	–	67
Clc1ccc(CCNc2ncnc3nc[nH]c23)cc1	·	–	–	·	·
C[C@@H]1CCCCO[C@H](CN(C)Cc2ccccc2)[C@H](C)CN([C@H](C)CO)C(=O)c2cc(NC(=O)Cc3ccccc3)ccc2O1	·	·	–	·	·
O=C(c1ccccn1)N1CC[C@@H]2[C@@H](CO)Nc3ccc(Br)cc3[C@@H]21	·	·	–	·	·
O=[N+]([O-])c1ccc(-c2cnc(SCc3ccccc3Cl)[nH]2)cc1	–	–	–	–	55.6
COc1ccc(S(=O)(=O)Nc2ccc3c(c2)C(=O)N([C@H](C)CO)C[C@@H](C)[C@H](CN(C)Cc2ccccc2)OCCCC[C@H](C)O3)cc1	·	·	–	·	·
COc1cc(SC)ccc1C(=O)Nc1ccon1	–	–	–	–	–
Cc1ccc(S(=O)(=O)N(C)C[C@H]2OCCCC[C@H](C)Oc3ccc(NS(C)(=O)=O)cc3C(=O)N([C@H](C)CO)C[C@@H]2C)cc1	·	·	–	·	·
COc1cccc(N/C(N)=N/c2nc(CSc3ccccn3)cc(=O)[nH]2)c1	–	–	·	–	–
O=C(Nc1ccc(Cl)cc1Cl)C1=Cc2ccccc2OC1	–	–	–	–	53
CCOC(=O)c1sc(NC(=O)CCN2CCC(C)CC2)c(C(=O)OCC)c1C	–	–	–	–	232.7
COc1ccc(CCNC(=O)c2cc(-c3ccccc3)on2)cc1OC	–	–	–	·	–
CC(C)(C)c1nnc(N/N=C/c2ccccc2O)n(N)c1=O	–	–	60	–	–
O=C(CNS(=O)(=O)c1ccc([N+](=O)[O-])cc1)N/N=C\c1ccc(O)cc1	–	–	–	–	–
CCN(CC)c1ncnc2ccc(Br)cc12	-53	–	–	–	–
Cc1ccc(S(=O)(=O)N[C@H]2CC[C@@H](CCn3cc(-c4cccc(F)c4)nn3)O[C@H]2CO)cc1	·	·	–	·	·
O=c1c2ccccc2nc(SCc2nnc(-c3ccccc3Br)o2)n1Cc1ccco1	–	–	–	–	97
CCN1C(=O)CSc2ccc(C(=O)NCc3ccc(OC)cc3)cc21	–	–	–	–	52
CN(CCc1cn[nH]c1)Cc1nc(C(c2ccccc2)c2ccccc2)no1	–	–	–	–	–
O=C(O)/C=C/c1cccc(NS(=O)(=O)c2ccccc2)c1	–	–	–	–	–
O=C(C1CCC(CNS(=O)(=O)c2cccc3cccnc23)CC1)N1CCCC1 (configuration not stated)	-86	–	–	·	–
SMILES	HSF1 inh	HSP90 inh	ARNT-TACC3 inh	HIF activator	HSF-1 act
Cc1noc(C)c1S(=O)(=O)N(C)C[C@H]1Oc2ccc(NC(=O)Cc3ccccc3)cc2CC(=O)N([C@H](C)CO)C[C@@H]1C	·	·	–	·	·
CCN(C(=O)c1cc2c(=O)[nH]c3ccc(C)cc3c2s1)c1ccc(F)cc1	-75.5	–	–	–	–
CC1CCCCN1CC(=O)Nc1ccccc1Sc1ccccc1 (configuration not stated)	-59.4	–	–	–	–
C[C@@H]1CCCCO[C@@H](CN(C)Cc2ccc3c(c2)OCO3)[C@H](C)CN([C@@H](C)CO)C(=O)c2cc(N(C)C)ccc2O1	·	·	–	·	·
O=C(Nc1nncs1)c1cc2c(s1)CCC2	–	–	–	–	–
O=C(C[C@H]1C[C@H]2c3cc(NC(=O)Nc4ccccc4)ccc3O[C@H]2[C@@H](CO)O1)NCc1ccncc1	·	·	–	·	·
C[C@H]1CN([C@@H](C)CO)S(=O)(=O)c2ccc(C#CCN(C)C)cc2O[C@H]1CN(C)Cc1cccnc1	·	·	–	·	·
COc1ccc(S(=O)(=O)Nc2ccc3c(c2)C(=O)N([C@@H](C)CO)C[C@@H](C)[C@H](CN(C)C(=O)NC2CCCCC2)OCCCC[C@@H](C)O3)cc1	·	·	–	·	·
C[C@@H]1CCCCO[C@H](CN(C)Cc2ccc(C(F)(F)F)cc2)[C@@H](C)CN([C@@H](C)CO)C(=O)c2cc(NS(=O)(=O)c3ccc(Cl)cc3)ccc2O1	·	·	–	·	·
O=C(COc1ccc(Cl)cc1)Nc1ncc([N+](=O)[O-])s1	–	–	–	–	78
COCCOC(=O)N1C(=O)[C@@]2(c3cc(C#CCCO)ccc31)[C@H](C(=O)NC[C@H](O)c1ccccc1)[C@H]1C(=O)O[C@H](c3ccccc3)[C@H](c3ccccc3)N1[C@@H]2c1ccc(O)cc1	·	·	–	·	·
